Out of some 53,000 sequences screened, about 3,700 (7%) were called active. Many of the other results were omitted from the sample, so actives are more common in it than they were. Unmarked numbers belong to inactive results.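 How the source made its calls: active means gene knockdowns whose robust z-score for IL-1 alpha signal is at least 2 or at most -2, so actives lie on both sides; inactive means the rest.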

The assay is described as follows: Components of the Cytosolic LPS Sensing Pathway: Gene Identification via Genome-wide siRNA Screen. As to conditions: RAW264.7 macrophages, IL-1a HTRF, actives lie on both sides, screened at 100 nM (by protocol), cells primed 5 h with Pam3CSK4 first. An excerpt: Non-canonical inflammasome activation by cytosolic LPS is a critical component of the host response to Gram-negative bacterial infection, however we lack a comprehensive understanding of the cellular processes that control this pathway. Here we describe a genome-wide siRNA screen to identify genes regulating the mouse macrophage IL-1 alpha response to cytosolic LPS.
RAW264.7 cells were maintained in complete DMEM media, comprising DMEM with 4.5 g/L glucose, 10% FBS (Gemini Bio-Products, West Sacramento, CA), 2 mM Glutamine (Lonza) and 20 mM HEPES (Lonza), hereafter complete DMEM.
The RNAi screen was conducted in 384-well format using the Ambion Silencer Mouse Genome siRNA Library (#4391425), which consists of three unique, nonoverlapping, nonpooled siRNAs for each of 17,000 gene targets. siRNA reagents ([…]) were stamped into 384-well white flat-bottom microplates (Corning, 3570) using a Velocity11 VPrep liquid handling system (Agilent) integrated into a BioCel robotic platform (Agilent) in columns 1-22, leaving columns 23-24 empty for negative (Ambion, Negative control #1) and positive (mouse Casp4) controls, respectively. The median value of each plate's negative control column was used to normalize sample wells, and the positive control was used to assess transfection efficiency and assay performance.
Lipofectamine RNAiMAX Transfection Reagent ([…]; Invitrogen) was added in […] serum-free, antibiotic-free media to plate wells using a Thermo Scientific Matrix WellMate and Microplate Stacker. Plates were incubated for 45 min at room temperature to allow for the sufficient formation of siRNA-lipid complexes. Cells were seeded at a density of 1x10^4 cells per well in 20 microL media containing 20% (vol/vol) FBS without antibiotics. The final concentration of siRNA in each well was 100 nM. Cells were cultured for 48h at 37 degrees C in 5% CO2 before addition of […] of TLR ligand Pam3CSK4 for 5 hours. The medium was then removed, replaced with […] growth media and cell were transfected with […] of LipidA and TransIT-TKO (Mirus) for 24 hour. At the end of the LipidA treatment, […] of supernatant was transferred to a 384 Greiner Bio-one non-binding low volume plate and […] of IL-1a HTRF reagent (Cisbio, 62MIL1APEH) was added and incubated at room temperature overnight. The plates were read on an EnVision plate reader (PerkinElmer). Cell viability was measured by adding 20ul Cell Titer Glo to the original plate and running a luminescence read on the EnVision. The quantified IL-1a signal for each siRNA gene-targeted well was divided by the median of the negative control wells and multiplied by 100 to achieve a negative control normalized value for each well/siRNA. This normalized value was then used to generate a robust z-score by first taking the log of each value and then by subtracting the median and dividing by the […].
GGUGUAACACUCAUUUAUCTT against Ifitm3: the z-score is 2.88 (active). In the case of GGUGGUUUUGUUUCUUUUUTT against Tab3, the z-score is 0.643.

As to GGAUUUCAUCUGGUACCUGTT against Ceacam19, the z-score was -0.0176. To CCCUAAGACGAAGGAAAUGTT against Pdrg1 belongs -0.844; to GGCAAAUCUGAACAACAUUTT against Agt, 1.16. Regarding GCCCAGAUCAAUUUGAGCGTT against Grhl2, the z-score is -0.674. Take GGACAAAAUUAGACCUUUGTT against Arf2: the z-score was 0.47. Then GGAUUUGAGGUUCAUAUAATT against Cdk20, with -2.48 (active); and GCGGUUUUGUGUCAGGGACTT against 4833408A19Rik, with -0.682.

On to GGAUUCCAAAUGCUUACAATT against Lysmd3, for which the z-score is 0.757. As to GGAAUGUUACAUUUCAGUUTT against Adam1a, the z-score was 2.15 (active). Then GCCUCAUUGAAAGGAUCCATT against Mgat5b, with -2.32 (active).

Take CCUUAACAUGUUUCAUCUATT against Sap30: the z-score is 0.584. To GGUCUUAUGUAAGUGGUAUTT against Ociad1 belongs -2.03 (active); to GCAGUCUCCAAUUGAGAUUTT against Car13, -0.0313. To GGGUGUGAAAGUCAAUAAATT against 4930591A17Rik belongs 1.02; to GGAGCAACACUUGCGUACUTT against Ccnq, 1.32. Then GGAAACCAUCAUGAAGAAATT against Siae, with -0.127; and GGAUACUCUCAGGACGUGATT against Ncbp2, with -2 (active); and GGUGAACUUUACCUUCAACTT against Mov10, with 0.867. For the sequence GGUGGUCCAGACCAAGUACTT against Pfdn5, the z-score is -1.02. In the case of GCUCGAGAGUACUGUAGGCTT against Kat8, the z-score was -2.41 (active). Then GGUGGACAAGACUAAAACATT against Podxl, with -0.253; and GGUCUUAAAGCAUGAGAAGTT against Med8, with 0.541; and GGGAGGAGAGUGAUUGAGATT against A730013G03Rik, with 0.682. To GGUUAAAGUCCUUCAGUAUTT against Tubb3 belongs 2.83 (active); to GCUUAUAGUUCAGUUUUUGTT against Ints8, 0.835. To GGGUUUUUUCCAGUCAUCUTT against Nfx1 belongs -2.02 (active); to GGGCUUUGGACAUCUCCUATT against Serpina3c, -1.98; to GCUGUUACUCAGCAGAGAGTT against Bach2, -1.02.

For the sequence GGUACCAUAUCUGUGAACATT against Nrxn3, the z-score is -1.25. Then GGUGAAUAAAGACCGAGGUTT against Anks6, with -1.58; and GCAGCUCCCAAUCUCACUUTT against Ankrd34a, with 0.171; and GGCAUACCUGGAGAAGUGUTT against Prr5l, with -2.31 (active). Then GGUUAUGGUUUUGUUGACUTT against Rbms1, with -0.606; and GGUUCUUCGAAGCAAUAGCTT against Sphkap, with -0.973. Regarding GGAGGUUGAGGCUUCUAAGTT against Pacsin3, the z-score was 1.2.

In the case of GGGAUGUAUUAGUGAAAGGTT against Dmpk, the z-score was 0.368. To GGCAUCUUCCUUUAAAAAGTT against Gar1 belongs -0.708; to “GGUGAAGGUACGAGUAAGATT against Prkra”, -0.809; to GGCACUUUUGAUUUCAGAUTT against Nrd1, 3.52 (active). To GCUGAUGGUAAAUUCACAGTT against Serpinb3c belongs -1.01. Then GGCUUGCUAAAGGAUGGGATT against Coq8b, with 0.0536. On to GCCAGGACAAUCUGACUAUTT against Napsa, for which the z-score was 3.48 (active). Then GGCACUUCCUCCCUCAACATT against 4833420G17Rik, with -0.57; and GGCAAUAGCUACACCUUCATT against Csf1r, with 1.9; and GGCUGUCAUCCAAGAACUUTT against Mtcp1, with 0.176.

For CGAGGUCAAUAUCAUUCCATT against Serpinb11, the z-score is 0.727. To GGUGGUUGGAGUACUCAAGTT against Capza1 belongs -2.53 (active). With GGUGAUCACAAAUAUGAUGTT against Ubxn2b, the z-score is -0.173. Regarding GCAUUUCGCCUCUUUCAUATT against Elac1, the z-score is -0.405.

Consider GGAGCAUUCUCCAUCUAGCTT against Dennd2d, for which the z-score is -1.41. Then CCUAGAUUCGGACAAGGAUTT against Kctd5, with -0.424.

Turning to GGGACAACACAUUAACUUATT against Uckl1, the z-score is 1.41.

With GGGCGAUGAAGAAGAGAAATT against Smad1, the z-score was -0.443.

Turning to GCAUUCCAUGGUACAGGGUTT against Adamts4, the z-score was -0.646.

On to GGAUAUAUUGAAAUGCCCATT against Zbtb14, for which the z-score is 0.394. Then GCAUCAUGAACUCCUUUGUTT against H2bc1, with -2.43 (active). To GGCCAAGACCUCAGAGAUUTT against Apoa2 belongs -1.39.

As to GGAGAGGCAUCUUUUCCUATT against Arhgap20, the z-score is -0.338.

As for GGAAUGUUCCUUCGAGCAGTT against Ccdc28b, the z-score is -0.197. Then GGUCACUGUAAAAUGAACCTT against Odf2, with 1.48; and CCAGAUACCCAUAAUAUCUTT against Mbnl1, with -0.604.

As to GGGAAUCUGAUGAAGAUGGTT against Grin3b, the z-score is -1.56. Regarding GGACCAGACAGGAAGUAUUTT against Snx20, the z-score is 2.3 (active). Then CGUAAGUCAGUGAUGCUAUTT against Srp19, with 1.38. Then GGGUGGAGAAAUUUUAAUGTT against Dse, with -0.22.

On to CCUGAUCUUAAACAAAGAATT against 2610507B11Rik, for which the z-score was -0.742.

As for GGUCAACUCUAAGAUGCUGTT against 9930012K11Rik, the z-score was 1.35. Then UGAUAUUUGGUGUAUUCAGTT against Olfr972, with -2.06 (active).

For the sequence GGAAGGCCCUAGAAAGGACTT against Gm5094, the z-score was 0.209.

On to GCUAUUGUAGUGGUUACUGTT against Vmn2r57, for which the z-score was 2.21 (active).

Take GGACAACUUCCUAGGGCUCTT against Esyt3: the z-score was 0.248.

For CCCAGACUCAGUUUUAACUTT against Spsb4, the z-score was -1.88. To CGUGUCAGAACUCGAUCUUTT against Tbcel belongs -0.549. To GCCCUUGAAGAUUUGAGGUTT against Cops8 belongs 0.00555; to CGGACAAGAUAGUAUUCUUTT against Atp2b1, -1.06. To GGUUUGAAUGUCACCGGCATT against Defb29 belongs -1.22. Consider “CGAUUGUCGGGUUUUGUUUTT against Nutf2”, for which the z-score was -2.53 (active). To GCGCGUGACAAGGAGGAUUTT against Ska3 belongs 1.03. To GGAACAUAUGCAGAAUUUATT against Adgrb3 belongs 0.509; to GCAUAAUAAGCCAAUUCUGTT against Med17, -0.355; to CCCAGGUUCCGGAGAACAATT against Abcc5, 2.14 (active). Turning to GGAGAAAUGCCAUUGCGUCTT against Wnt3, the z-score is 0.169.

With GGGACACUACCCUGAUGAUTT against Vmn1r205, the z-score was -2.05 (active). Then GGAGCUUGACAUUAAGGACTT against Erc2, with 0.809. To GGCACUGCUAUUAACUACATT against 4933414I15Rik belongs -0.906; to GCCUUUACACUAAUGAUAATT against Cilp, 0.455. With GCCUAGUUCUUUAUGCUAUTT against Golga4, the z-score is 4.37 (active). Then AGUGAACAUCGAUCGCAUGTT against Gng8, with 0.937. As for CCAAGGAGCAUUCUUUGGUTT against 1700024B05Rik, the z-score is -0.0487.

In the case of GCUAUGCAGAGGAGUAUGCTT against Duoxa1, the z-score was 3.03 (active). Then GGAUUUUGUUCUUCAUCCATT against Nedd4, with -0.142.

Regarding GCCAAGUACUCGUUUCCACTT against Wtap, the z-score is 0.826.

For the sequence GGAGAAAGACAACUUCCUATT against Clec7a, the z-score is 0.239. To GGAAUUCUCUAUACCAAGATT against P2ry10b belongs 0.51. Then GCGUAUAGGUGAUGUACAGTT against Smad3, with 2.28 (active); and GAGGGCUCUACAGUUUUUATT against Atp5g3, with 0.952. Then GGCGUAUUCUGGUAUCCAGTT against Celf1, with 2.08 (active); and GGAGAGGAACAGGAACAGATT against Ankrd9, with 0.557; and GGAUGAUAUCGGAGCCUGCTT against Clec4g, with 0.392. CGUGCUACAGAUGCGUCAUTT against Exoc8: the z-score is 0.783. Then CGUUUUUGUCUAGUUUGAATT against Macrod2, with -1.08; and CCUUGUGAUGUUUAAAGACTT against Abcg1, with 0.293; and GGAGAUUGGUGUUAGUAACTT against Sp7, with -0.198.

In the case of GGAAUAUGCUGCAAAAAUCTT against Camk2g, the z-score was -1.58. Then GCAUGCACUUAAGAUUCUATT against Lypd6b, with 0.595; and GGAGGAACAUAUGCUCAGATT against Lce1e, with -2.99 (active).

Regarding “GGAACUUACACAUUUGUUCTT against Tnfsf13b”, the z-score was -1.11.

Values taken from PubChem BioAssay AID1508600 (Functional Genomics Laboratory (NCATS/FGL), 2020).
